Our source for the inhibition values is PubChem BioAssay.

Unmarked numbers belong to inactive results. Active and inactive are the calls of the source.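 How the source made its calls, unless noted: active means mean inhibition over 43.08%, the solvent-only control mean plus 3 SD; inactive means the rest.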

One may read the inhibition as the drop in the measured response relative to a control, in per cent.

The target of test [1] is Nuclear receptor coactivator 3 (Homo sapiens) (UniProt Q9Y6Q9). The experiment in a line: SRC3 coactivator transcriptional activity inhibitors, confirmation, cell-based, luminescence, quadruplicate (AID 588792).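 Further: 0% = DMSO treated cells and 100% = gossypol at 36 µM.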 The following applies: HEK293 GAL4-SRC3 luciferase reporter, at 3.6 µM, hits give high values.
Chain of Nuclear receptor coactivator 3 (Homo sapiens) (Q9Y6Q9 whole entry, looked up, the tested form may be a part): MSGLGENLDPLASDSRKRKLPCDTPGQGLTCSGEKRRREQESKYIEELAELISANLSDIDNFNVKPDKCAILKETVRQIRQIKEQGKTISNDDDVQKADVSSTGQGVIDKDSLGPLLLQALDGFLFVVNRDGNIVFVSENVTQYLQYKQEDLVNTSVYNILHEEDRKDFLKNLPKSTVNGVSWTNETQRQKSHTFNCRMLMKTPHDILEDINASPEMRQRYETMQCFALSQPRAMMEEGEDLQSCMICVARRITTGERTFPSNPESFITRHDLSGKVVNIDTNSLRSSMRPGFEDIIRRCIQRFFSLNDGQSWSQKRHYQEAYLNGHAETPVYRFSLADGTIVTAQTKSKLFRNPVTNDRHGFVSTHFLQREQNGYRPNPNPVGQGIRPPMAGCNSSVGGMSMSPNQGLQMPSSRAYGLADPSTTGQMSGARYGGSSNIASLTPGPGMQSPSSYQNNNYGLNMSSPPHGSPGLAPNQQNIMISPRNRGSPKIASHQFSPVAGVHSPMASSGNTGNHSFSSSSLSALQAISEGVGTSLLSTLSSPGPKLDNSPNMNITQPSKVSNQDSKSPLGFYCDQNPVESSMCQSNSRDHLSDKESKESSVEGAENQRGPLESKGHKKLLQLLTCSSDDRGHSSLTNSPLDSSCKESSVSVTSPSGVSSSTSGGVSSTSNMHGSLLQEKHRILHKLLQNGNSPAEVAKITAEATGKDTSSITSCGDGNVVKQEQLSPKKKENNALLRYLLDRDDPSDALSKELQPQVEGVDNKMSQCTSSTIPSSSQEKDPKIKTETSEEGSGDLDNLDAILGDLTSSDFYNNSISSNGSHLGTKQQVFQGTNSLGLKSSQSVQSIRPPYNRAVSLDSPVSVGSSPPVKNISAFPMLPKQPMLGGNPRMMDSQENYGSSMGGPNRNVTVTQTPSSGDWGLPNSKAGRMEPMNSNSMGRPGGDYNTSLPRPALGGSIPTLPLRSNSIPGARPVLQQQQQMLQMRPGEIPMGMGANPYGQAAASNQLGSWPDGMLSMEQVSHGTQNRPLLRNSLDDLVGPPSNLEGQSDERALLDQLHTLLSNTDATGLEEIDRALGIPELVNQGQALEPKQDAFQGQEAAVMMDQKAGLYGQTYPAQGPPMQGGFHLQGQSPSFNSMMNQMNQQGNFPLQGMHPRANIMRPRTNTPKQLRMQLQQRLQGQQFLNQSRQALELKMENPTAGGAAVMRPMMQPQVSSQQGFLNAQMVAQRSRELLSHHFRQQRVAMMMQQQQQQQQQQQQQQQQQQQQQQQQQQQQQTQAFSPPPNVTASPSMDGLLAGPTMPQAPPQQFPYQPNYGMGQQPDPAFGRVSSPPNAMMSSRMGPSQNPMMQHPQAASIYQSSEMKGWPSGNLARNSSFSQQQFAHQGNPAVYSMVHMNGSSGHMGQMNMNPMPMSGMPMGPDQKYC
The test system of test [2] is transactivating tegument protein VP16 (Human herpesvirus 1), Gal4-VP16 luciferase reporter. Briefly: VP16 transactivation inhibitors, counter-screen for SRC3 inhibitor project, cell-based, luminescence, high throughput (AID 588794; in the data active means inhibition above about 30%). Particulars: mammalian cells, VP16-driven luciferase reporter luminescence; at 3.6 µM; hits give high values. (In general: The purpose of a counterscreen is to sort out artefacts and off-target activity.)

Consider `COc1cc(/C=C2\SC(=S)N(CCC(=O)NC3CCCC3)C2=O)cc(OC)c1OC`, for which the inhibition in test [1] is -4.46%; in test [2], 9.3%.
For `CCCC(=O)NC(c1ccc(C(C)C)cc1)c1ccc2cccnc2c1O` (configuration not stated), the results for the inhibition in test [1] and in test [2] were 74.5% (active) and 73.2% (active), respectively.
For `Cc1ccc(S(=O)(=O)NC(=O)c2cc(C)n(-c3ccccc3)c2C)cc1`, in that order: -1.88% and -1.79%.
For `Cc1[nH]nc(-c2ccc(O)cc2O)c1Oc1ccccc1`, the values for the inhibition in test [1] and in test [2] were 3.77% and 10.3%, respectively.
For `COc1ccccc1N1CCN(C(=O)CSc2nnc3n2C(C)(C)Cc2ccccc2-3)CC1`, in that order: -10.1% and 27.2%.
For `Cc1cccc(N2CCN(C(=O)C3CCN(c4ncnc5c4nc4n5CCCCC4)CC3)CC2)c1C`, in that order: -4.11% and 11.5%.
